DT40 TDP1 no CPT – qHTS for Inhibitors of human tyrosyl-DNA phosphodiesterase 1 (TDP1): qHTS in cells in absence of CPT | DT40 Tdp1-/- hTDP1 cells, no CPT, ATP luminescence, 48 h | 420,000 compounds, 15% hits | Potency, µM (highest dose often 46.2 µM), without a hit: top-dose activity change, negative = growth inhibition, usual class: inhibitors | AID 686978, 2013; further: potency means the concentration at half of the fitted maximal effect; on the % scale 0 is the no-effect control and ±100 the full control effect; nearly all actives have a fitted effect of over 55% in size
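Growth kinetics read by CellTiter-Glo luminescence after ≥48 hr at 37 °C. Cells: DT40 Tdp1-/- stably carrying human TDP1, 400 per well, compound exposure in the absence of CPT (DMSO vehicle).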
MCF10A rerep – induces DNA re-replication in MCF 10a normal breast cells. MCF 10A DNA re-replication, Hoechst nuclear intensity, 48 h. 350,000 compounds, 2.9% hits. AID 624296. Potency, µM (highest dose often 46.1 µM), for inactives: top-dose activity, positive = re-replication, usual class: activators; further: potency means the concentration at half of the fitted maximal effect; % of control where 0% means no effect; nearly all actives have a fitted effect of over 50% in size
Chronic BCR inh – chronic active BCR signaling inhibition. ABC-DLBCL IkBa-CBG/CBR reporter, luminescence ratio, 4 h. Potency, µM (highest dose often 46.1 µM), inactives show at the highest dose activity change, negative = inhibition, most hits filed as inhibitors. 340,000 compounds, 0.05% hits. AID 493014; active means well fitted inhibition curve with a large enough effect in the signal ratio, with a control signal flat, not every such curve was filed as active; inconclusive means small, poorly fitted or top-dose-only effect, or effect the other way, or a change in a side signal; the % refers to the signal ratio;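 further: potency means the concentration at half of the fitted maximal effect; plate controls were basal doxycycline-induced cells for no effect and cells given 10 µM MG132 for full effect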
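TMD8 ABC-DLBCL cells carrying doxycycline-inducible green luciferase fused to IkappaBalpha plus unfused red luciferase were exposed to compounds (up to 46 uM) for 4 hrs at 37C. Activity came from the overlap-corrected green/red luminescence ratio.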
SW480 rereplic – inducers of DNA re-replication in SW480 colon cancer cells. SW480 DNA re-replication, Hoechst DNA content imaging, 48 h. Potency, µM (top dose mostly 46.1 µM), for inactives: at the highest dose re-replication activation, hits mostly activators. 340,000 compounds, 1.8% hits. AID 624297; further: potency means the concentration at half of the fitted maximal effect; % of control where 0% means no effect; nearly all actives have a fitted effect of over 55% in size
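Quantitative HTS format with DMSO vehicle controls; 48 hr drug incubation at 37 C, then 40 min Hoechst staining and scanning imager measurement at 405 nm excitation.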
DT40 TDP1 CPT – DT40-hTDP1 cell growth loss with CPT. AID 686979. Potency, µM (highest dose often 46.2 µM), for the others: top-dose activity change, negative = growth inhibition, usual class: inhibitors. 420,000 compounds, 12% hits. chicken DT40 Tdp1-/-;hTDP1 cells + 20 nM CPT, ATP luminescence, 48 h; further: potency means the concentration at half of the fitted maximal effect; on the % scale 0 is the no-effect control and ±100 the full control effect; nearly all actives have a fitted effect of over 55% in size
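Chicken DT40 Tdp1-/- cells stably complemented with human TDP1 were seeded at 400 cells/well in medium containing 20 nM camptothecin, exposed to pin-transferred compounds, and grown at 37 °C for at least 48 hr. Viability was read as ATP luminescence.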
IL1B secr inh – blocks inflammasome-driven IL-1 beta release; THP-1 LPS/ATP IL-1B secretion, AlphaLISA, 16 h; stronger effect = lower value; 360,000 compounds, 4.7% hits; AID 743279; activity change, % at 57.5 µM; in the data active means activity change below about -50%; inconclusive means mostly about -30% to -49%; further: on the % scale 0 is the no-effect control and ±100 the full control effect
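Secreted IL-1B measured by AlphaLISA bead assay after 16 h compound exposure of THP-1 cells; compounds (final up to 57.5 uM) added 1 h before LPS (250 ng/mL) and ATP (1.25 mM) stimulation; lower signal means less secretion.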
Numbers without * were called inactive; ? = inconclusive; · = not tested or not shown; [ ] = dose if it differs, or a comment. Only some compounds are listed: those with a hit (about 19% of all), similar ones and a draw of the others. Unless noted, the call rests on the fitted dose curve; in most records, active means well fitted curve in the direction sought with a large enough effect; inconclusive means small, poorly fitted or top-dose-only effect, or another doubt; inactive means no such curve, though single readings can be large; an effect the other way counts as inactive or inconclusive.

SMILES	DT40 TDP1 no CPT	MCF10A rerep	Chronic BCR inh	SW480 rereplic	DT40 TDP1 CPT	IL1B secr inh
O=C(NCc1cccs1)C1CCN(c2ccc(S(=O)(=O)N3CCOCC3)cc2Cl)CC1	2.59µM*	6.51µM*	?	1.3µM*	3.66µM*	-13.1
OC(c1cc(-c2ccc(Cl)cc2)nc2ccccc12)C1CCCCN1 (centres undefined)	25.9µM*	-3.0%	?	?	23.1µM*	-78.2*
O=S(=O)(c1cccc2cnccc12)N1CCNCC1	?	?	-4.2%	-6.9%	?	-50.9*
Clc1cccc(CNCCNCc2cccc(Cl)c2)c1	?	16.3%	3.0%	-1.6%	-21.9%	-53.0*
O=c1cc(CCl)nc2sc3ccccc3n12	?	?	-1.5%	?	?	-59.3*
C/C(=N\NC(=O)c1ccc(Cl)c(Cl)c1)c1ccccn1	0.517µM*	-24.1%	?	?	0.411µM*	-103.4*
CCOc1ccccc1NC(=S)N1CCN(c2cccc(OC)c2)CC1	?	13.8%	-3.8%	?	20.6µM*	45.6
Nc1c2c(nc3cccc(Cl)c13)N(c1ccccc1)CC2	-11.9%	15.7%	?	3.2%	17.3%	23.5
COc1ccc(Nc2c([N+](=O)[O-])ccc3c2=NC2(CCCCC2)N=3)cc1	20.6µM*	?	?	14.0%	?	-17.8
O=C1CNC(=S)N1Cc1ccc(F)cc1	-17.0%	1.0%	-8.0%	-32.5%	-9.2%	0.2
O=C(Cn1c2c(sc1=O)C1c3ccccc3OCC1CS2)Nc1ccc(Cl)c(Cl)c1 (centres undefined)	16.4µM*	28.0%	7.5%	4.3%	9.2µM*	?
CCc1ccc(/C=C2/C(=O)NC(=O)N2C(C)=O)cc1	-22.6%	9.6%	?	0.5%	-6.0%	?
COc1ccc(-n2c(/C=C/c3ccccc3F)nc3cc(OC)c(OC)cc3c2=O)cc1Cl	18.4µM*	·	7.6%	·	14.6µM*	·
Cc1nn(C)cc1S(=O)(=O)NCc1ccccc1Cl	13.7%	-2.4%	-0.8%	-2.9%	20.1%	0.5
C/C(=N\NC(=O)c1ccncc1)c1cccc(NC(=O)c2ccc(C(C)(C)C)cc2)c1	16.4µM*	19.4%	?	13.5%	16.4µM*	?
Cc1cc(C)cc(OCC(=O)Nc2ccc(Cl)c(-c3nc4ncccc4o3)c2)c1	?	·	·	·	18.4µM*	·
C=C(C)CN=CC1(C)CCC(C)=CO1 (centres undefined)	18.4µM*	8.7%	·	0.0%	16.4µM*	-1.0
CC(C)CN1C(=O)C(=O)N(CC(=O)c2ccc3c(c2)CCCC3)C1=O	-20.4%	9.3%	?	-0.8%	-15.7%	-14.0
O=[N+]([O-])c1cc(Cl)c(Cl)c(Cl)c1Cl	?	1.1%	-0.8%	25.1%	-16.8%	-92.7*
CC(C)NC(=O)C1(C)CCCCN1Cc1ccc(OCc2ccccc2)cc1 (centres undefined)	1.64µM*	·	·	·	2.31µM*	1.7
CC(=O)Nc1ccc(S(=O)(=O)N(C)Cc2ccccc2)cc1	2.6%	1.6%	0.6%	-3.9%	-1.7%	-0.3
Fc1ccccc1N1CCN(CC2CCCCC2)CC1	-7.2%	-0.2%	2.3%	-50.1%	-20.1%	18.1
Cc1ccc(NC(=O)c2cc(S(=O)(=O)N3CCCCCC3)ccc2F)cc1F	?	·	?	·	8.2µM*	·
Cc1ccc(NC(=O)c2ccc3nc(N4CCOCC4)sc3c2)c(Cl)c1	?	-5.8%	-1.3%	-2.6%	-11.8%	-8.7
Cc1ccc(-c2nc3cc(Br)cnc3nc2-c2ccc(C)cc2)cc1	?	27.1%	6.0%	9.9%	14.6µM*	109.3
SMILES	DT40 TDP1 no CPT	MCF10A rerep	Chronic BCR inh	SW480 rereplic	DT40 TDP1 CPT	IL1B secr inh
CC(=O)c1cccc(Nc2ccc(C#N)cc2)c1	?	·	·	·	?	-16.1
O=C(O)c1ccccc1SCC(=O)N1CCc2ccccc21	-34.4%	16.4µM*	?	27.5%	?	-3.1
COc1ccc(NC(=O)CN2C(=O)c3cccnc3Sc3ccccc32)cc1OC	16.4µM*	·	·	·	?	·
O=C(COc1cccc(Cl)c1)NCC(c1cccs1)N1CCOCC1 (centres undefined)	-19.6%	-0.5%	?	3.2%	-28.4%	17.0
O=C(Nc1ccc2c(c1)CCCN2C(=O)c1cccs1)c1ccccc1	13µM*	?	?	1.6%	16.4µM*	-17.4
Cc1c(C)n(CC(O)CN2CCCCC2)c2ccccc12 (centres undefined)	-21.4%	0.2%	-2.9%	-2.4%	-9.0%	?
CCOC(=O)CSc1nc(C)cc(C)c1C#N	-19.9%	22.5%	?	-3.4%	5.1%	14.2
CCN(C[C@H]1N[C@@](CC)(C(=O)OC)[C@H]2C(=O)N(C)C(=O)[C@@H]12)C(=O)Nc1ccccc1	-1.1%	-4.3%	1.7%	-6.8%	-20.1%	-1.5
Cc1nn(CC(=O)NC2CCC(C)CC2)c(C)c1[N+](=O)[O-] (centres undefined)	-0.2%	-2.3%	1.6%	-8.5%	?	-11.0
C=C1c2cccc(O)c2C(O)=C2C(=O)[C@@]3(O)C(O)=C(C(N)=O)C(=O)[C@@H](N(C)C)[C@@H]3[C@@H](O)[C@H]12	·	-1.6%[20.6 µM]	·	?	·	·
Cn1c(-c2ccsc2)c(-c2cccs2)c2cc(Br)ccc21	?	?	16.0%	2.7%	?	10.1
CCCCCN(CCCCC)c1ccc(/C=C/c2ccnc3ccccc23)cc1	12.6µM*	·	·	·	?	·
Cc1cccc(NC(=O)CCC(=O)OCC(=O)c2ccc(Oc3ccc([N+](=O)[O-])cc3)cc2)c1	?	-2.1%	8.4%	3.3%	20.6µM*	15.4
C/C(=N\NC(=O)c1ccccc1Cl)c1ccccn1	2.91µM*	?	?	?	2.91µM*	117.5
CCc1ccc(C(=O)c2cnc3ccc(F)cc3c2S(=O)(=O)c2ccccc2)cc1	5.8µM*	·	·	·	5.17µM*	·
Cn1c(N)c(C(=O)COC(=O)COc2ccccc2C#N)c(=O)n(C)c1=O	-4.9%	-1.3%	4.9%	27.4%	-8.1%	31.1
COc1cc2c(cc1NC(=O)CSc1ccccc1)oc1ccccc12	?	18.0%	24.0%	-2.5%	?	13.2
COc1cc2c(cc1NC(=O)CSc1nccn1C)oc1ccccc12	18.4µM*	17.1%	?	?	?	-20.1
COCCNC(=S)N/N=C(\C)c1ccccc1F	?	-49.9%	?	-11.1%	?	-11.8
Cn1ccc(NC(=O)c2ccc(Cl)cc2)n1	21.9%	-3.9%	-0.6%	20.1%	3.5%	0.0
COc1cccc(-c2cnc3c(NC(C)=O)cc(-c4ccsc4)cn23)c1	14.6µM*	·	·	·	13µM*	-9.7
